Phagocytosis inh: macrophage phagocytosis inhibition. J774A.1 macrophage IgG-bead phagocytosis, imaging. inhibition, % at 5 µM. hit rate 0.07% among 110,000. AID 1029;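 active = inhibition above the mean of the plate negative controls plus 5 SD, cut at about 13% in these data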;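 also: phagocytic index as fraction of beads internalized from green versus red external bead signal; plate controls were DMSO negative control for no effect and cytochalasin-D positive control for full effect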
NFkB transloc inh: blocks IL-1B driven NFkB nuclear translocation in HUVEC cells; HUVEC IL-1B NFkB p65 nuclear translocation imaging; inhibition, % at 2 µM; hit rate 0.43% among 94,000; AID 796;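 active = inhibition above about 30% together with a positive call from visual inspection of the well image, limit read from the data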;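 also: nuclear over cytoplasmic p65 intensity ratio measured by imaging; 0% = IL-1B stimulated DMSO wells and 100% = unstimulated DMSO wells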
NFkB transloc pot: enhances IL-1B driven NFkB nuclear translocation | HUVEC IL-1B NFkB p65 nuclear translocation imaging | hit rate 0.3% among 94,000 | AID 819 | activation, % at 2 µM;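 active = activation above 40%, about the mean plus 3 SD, also judged a hit on visual image review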;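 also: percent activation is computed from the nuclear over cytoplasmic p65 intensity ratio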
VCAM1 TNFa inh: reduces TNF alpha induced VCAM1 expression in HUVEC; AID 802; inhibition, % at 2 µM; hit rate 0.48% among 95,000; HUVEC TNFa-induced VCAM-1 immunofluorescence, high-content imaging;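 active = inhibition above the batch mean plus 3 SD, with images confirmed as a hit by eye, cut at about 37% in these data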;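 also: 0% = TNF-stimulated DMSO wells and 100% = unstimulated control wells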
HUVEC tox TNFa: HUVEC cytotoxicity counter-screen, TNF alpha stimulated; HUVEC TNFalpha-stimulated, Hoechst cell count, imaging; cell count reduction, % at 2 µM; hit rate 0.17% among 93,000;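 active = cell count reduction exceeding the screen mean by over 5 SD, scaled to untreated wells per plate, cut at about 78% in these data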;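 also: cells counted after 24 h of TNF alpha exposure following the 1 h pretreatment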
IL1B cytotox: HUVEC cytotoxicity counter-screen, IL-1B stimulated; hit rate 0.41% among 94,000; cell count reduction, % at 2 µM; HUVEC cell count loss, Hoechst imaging;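 active = cell count reduction more than 3 SD above the screen-wide mean, cut at about 70% in these data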;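 also: normalized per plate to untreated control cells as the no-loss baseline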
An asterisk follows results filed as active; ? = inconclusive; · = no result given. An excerpt weighted towards active compounds, which were near 1.2% of everything screened.

SMILES	Phagocytosis inh	NFkB transloc inh	NFkB transloc pot	VCAM1 TNFa inh	HUVEC tox TNFa	IL1B cytotox
CC(C)c1nnc(NC(=O)CCC(=O)N2CCN(C3CCCCC3)CC2)s1	0.1	-9.8	9.8	35.9*	23.3	11.8
Cc1c(C(=O)OCC(C)C)[nH]c2c1C(=O)CC(c1ccco1)C2 (stereo not drawn)	1.7	12.4	-12.3	67.3*	64.3	2.8
O=C(O)C(Cc1ccccc1)N1Cc2ccccc2C1=O (stereo not drawn)	-1.1	-40.2	40.2*	-8.5	-47.4	4.9
COc1ccc(CN2CCCCC2C(=O)Nc2ccc(OC)c(OC)c2)cc1OC (stereo not drawn)	-1.7	-3.5	3.5	-8.3	-12.3	-25.0
O=C(CSc1nnc(-c2ccccc2)o1)OCc1ccccc1	·	-69.2	69.2*	-17.8	-13.3	-0.6
Cc1ccc(N2CC(C(=O)Nc3ccc4c(c3)OCO4)CC2=O)cc1 (stereo not drawn)	2.6	8.2	-8.2	7.5	88.6*	-7.4
CCOC(=O)c1c(C)[nH]c(C=C2C(=O)CCCC2=O)c1O	2.9	·	·	·	·	·
O=C(Nc1ccc(F)cc1)c1cccc2c1C(=O)N(Cc1ccccn1)C2	-0.5	10.2	-10.2	-14.2	-3.1	94.4*
CCO/N=C(\C)c1c(O)c2ccccc2n(C)c1=O	-3.3	·	·	·	·	·
COc1cc(S(=O)(=O)NCc2ccccn2)c(OC)cc1Cl	·	-9.1	9.1	27.9	-12.0	-4.2
CCCNC(=S)NCc1ccc(Cl)cc1	-9.8	·	·	·	·	·
Cc1nc2ccc(NC(=O)N3CCOCC3)cc2s1	·	51.0*	-51.0	0.6	-9.6	-39.1
Cc1ccccc1NC(=O)CN(c1ccc(F)cc1)S(C)(=O)=O	0.7	-23.2	23.2	16.5	-12.1	-26.3
S=C(Nc1ccccc1Oc1ccccc1)Nc1cccc(Cl)c1Cl	-6.5	·	·	·	·	·
Cc1c(C(=O)N/N=C/C(C)C)[nH]c2c([N+](=O)[O-])cccc12	-6.0	·	·	·	·	·
CCc1ccc(Nc2ncccc2C#N)cc1	·	-84.5	84.5*	-12.5	28.4	-4.0
O=C(Nc1cc2c3c(c1)C1CCCC1CN3CC1CCCC21)c1ccccc1 (stereo not drawn)	-2.7	12.0	-12.0	0.1	-13.4	-21.7
O=S(=O)(c1ccc(Cl)c(Cl)c1)c1snnc1-c1ccccc1	-1.4	-9.2	9.2	95.7*	48.4	27.9
O=C(CSc1nnc(Nc2ccccc2)s1)Nc1ccc(S(=O)(=O)N2CCOCC2)cc1	-0.9	3.1	-3.1	12.8	-26.2	-2.1
Clc1ccccc1OCc1nc(-c2ccccn2)no1	1.0	1.3	-1.3	-8.3	-15.9	9.5
Clc1ccccc1CSc1snnc1-c1ccccc1	0.0	7.5	-7.5	-1.9	-21.8	-37.3
COc1ccc(NC(=O)C2CCCCN2N)cc1OC (stereo not drawn)	·	-40.6	40.6*	13.6	-14.6	-37.5
S=c1[nH]nc(-c2cc(-c3ccco3)[nH]n2)n1-c1ccccc1Cl	-0.8	·	·	2.7	-6.4	·
CCCOc1ccc(/C(O)=C2/C(=O)C(=O)N(CCOC)C2c2cccnc2)cc1 (stereo not drawn)	-0.8	-3.2	3.2	86.8*	80.4*	-4.2
Clc1ccc(-c2nnc(SCc3ccon3)o2)c(Cl)c1	·	4.1	-4.1	4.5	-4.6	70.3*
SMILES	Phagocytosis inh	NFkB transloc inh	NFkB transloc pot	VCAM1 TNFa inh	HUVEC tox TNFa	IL1B cytotox
CCc1nnc(NC(=O)CCC(=O)N2CCCC2)s1	-0.2	-79.4	79.4*	4.4	4.4	20.6
O=C1CCSc2cccc3cccc(c23)N1	-0.1	-7.9	7.9	90.2*	83.5*	0.6
O=C(CCc1nc2ccccc2[nH]1)Nc1ccc2c(c1)OCO2	·	43.5*	-43.5	5.8	-6.2	0.0
COC(=O)c1ccc2c(=O)n(CCCCCC(=O)NCc3ccccc3)c(=O)[nH]c2c1	-0.3	-14.2	14.2	15.4	-40.4	-35.0
O=C(CSc1nnc(CCCN2C(=O)c3cccc4cccc(c34)C2=O)n1-c1ccccc1)NCCCN1CCOCC1	-0.7	·	·	·	·	·
COc1ccc(OCc2ccc(C(=O)NN)cc2)cc1	-0.1	-0.7	0.7	-1.3	-7.8	-5.6
NC(=O)NC1CCCc2c1[nH]c1ccc(Cl)cc21 (stereo not drawn)	-0.3	·	·	·	·	·
COc1ccc(Cn2c(SC)nc3ccccc32)cc1[N+](=O)[O-]	-1.4	2.3	-2.3	0.2	-5.6	-5.8
Cc1nc(NC(=O)c2ccc(Cl)cc2)sc1-c1csc(Nc2cccc(F)c2)n1	·	-10.7	10.7	-28.7	-37.6	-86.5
Cc1ccc(NC(=O)CSc2nc(O)c(Cc3ccccc3)c(=O)n2-c2ccccc2)cc1	-1.9	·	·	·	·	·
CCCC(=O)N1CCc2cc(OC)c(OC)cc2C1c1cc2cc3c(cc2[nH]c1=O)OCO3 (stereo not drawn)	·	3.2	-3.2	3.0	-13.4	-2.1
COc1ccc(C2C(C(C)=O)=C(C)N=c3s/c(=C\c4ccco4)c(=O)n32)c(OC)c1 (stereo not drawn)	2.1	10.3	-10.3	0.8	0.8	-13.1
Cn1c(SCC(=O)Nc2ccc3c(c2)OCO3)nnc1-c1cnccn1	1.5	23.5	-23.5	4.6	-2.9	86.5*
CCCCCc1ccc(-c2ccc(=O)[nH]n2)cc1	-0.5	-49.3	?	78.8*	18.5	-32.1
CCC(=O)N1CCN(c2nc3ccccc3s2)CC1	-0.3	36.8*	-36.8	-16.8	-4.2	18.6
O=C1CCc2nc3sc4c(c3c(=O)n2N1)CCCC4	·	-5.2	5.2	0.5	0.8	17.7
COc1cccc(N2CCN(c3ncnc4c3[nH]c3ccc(F)cc34)CC2C)c1 (stereo not drawn)	·	17.1	-17.1	51.5*	26.1	23.5
Cc1ccc(NC2=NC3(CCCCC3)N=C(N)N2)c(C)c1	0.2	96.9*	-96.9	11.2	1.9	40.6
CCN(CC(=O)NC1CCCCC1)S(=O)(=O)c1ccc(Cl)cc1	0.8	-27.3	27.3	13.6	13.4	-21.9
Cn1c(NC(=O)C2c3ccccc3Oc3ccccc32)cc(=O)n(C)c1=O	-0.5	-1.1	1.1	93.6*	64.7	-22.6
O=S(=O)(c1ccc(Oc2ccc(Br)cc2F)nc1)N1CCCCC1	·	40.3*	-40.3	·	·	-43.5
Cn1cc([N+](=O)[O-])c(C(=O)Nc2nc(-c3ccc(Cl)cc3)cs2)n1	-0.5	77.3*	-77.3	30.2	29.4	-9.6
CCc1cc2cc(C)ccc2nc1SCC(=O)N1CCN(C(=O)c2ccco2)CC1	-4.6	1.8	-1.8	-29.7	-10.9	3.9
O=c1cnnc(NCc2ccccc2)[nH]1	0.4	-4.6	4.6	-8.2	-8.1	-10.5
CC[C@H](C)NC(=O)c1ccc(Cn2c(=S)[nH]c3c([nH]c4ccc(OC)cc43)c2=O)cc1	-7.5	·	·	·	·	·
COc1cccc(/C=N/Nc2nc(Nc3ccccc3)nc(-n3nc(C)cc3C)n2)c1O	0.9	-14.6	14.6	86.7*	33.6	-8.0
Cc1ccc2cc(C)c3nnc(SCC(=O)Nc4nc5c(s4)CCCC5)n3c2c1C	·	11.7	-11.7	-5.2	-7.0	1.3
Cc1nn(-c2ccccc2)c(C)c1/C=N/NC(=O)CSc1nnc(SCc2cccc3ccccc23)s1	0.6	·	·	·	·	·

Screening data as filed in PubChem BioAssay.
